High-throughput results from PubChem.
KB-V1 cytotox – KB-V1 MDR subline cytotoxicity | KB-V1 MDR cells viability, CellTiter-Glo, 72 h | Potency, µM (titrated, usually from 46.1 µM), actives largely listed as cytotoxic | 400,000 compounds, 3.4% hits; also: nearly all actives have a fitted effect of over 60% in size
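Luminescent ATP read-out (CellTiter-Glo, 10 min) measures survival of drug-selected KB-V1 MDR cells after 72 h, 37 degrees C compound exposure. Medium: phenol-red-free DMEM, 10% FBS. Values from fitted concentration-response curves.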
KB-3-1 tox – KB-3-1 parental cell cytotoxicity; KB-3-1 viability, CellTiter-Glo ATP luminescence, 72 h; 400,000 compounds, 1.4% hits; Potency, µM (top dose mostly 46.1 µM), most hits filed as cytotoxic; also: nearly all actives have a fitted effect of over 60% in size
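KB-3-1 cells, DMEM (no phenol red) + 10% FBS; compound by pin transfer, 72 h, 37 °C. Readout: CellTiter-Glo luminescence after 10 min. Data normalized, curve-fitted.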
HT1080 IDH1KD tx – kills HT-1080 cells with IDH1 knockdown; 360,000 compounds, 2% hits; Potency, µM (titrated, usually from 46.1 µM), usual class: cytotoxic; AID 686971; HT-1080 IDH1 knockdown viability, ATP luminescence, 48 h
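IDH1KD HT-1080 cells, 750/well, RPMI + 5% FBS; compound pinned after 2 h settling; 48 h, 37 °C; CellTiter-Glo luminescence; % activity normalised to DMSO and no-cell wells; curves fitted, classed by r2 and efficacy.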
HT1080NT lethal – kills 2HG-producing HT-1080-NT fibrosarcoma cells; HT-1080-NT fibrosarcoma viability, CellTiter-Glo ATP luminescence, 48 h; AID 686970; 360,000 compounds, 1.6% hits; Potency, µM (titrated, usually from 46.1 µM), usual class: cytotoxic;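 also: NT is the 2HG producing partner of a matched IDH1 knockdown line; nearly all actives have a fitted effect of over 55% in size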
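Viability by CellTiter-Glo luminescence after 48 h compound exposure at 37C of HT-1080-NT cells (750/well, RPMI, 5% FBS). % activity scaled between DMSO wells and medium-only wells, then curve-fitted and categorized by curve class.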
IL-1B inflam inh – inflammasome signaling inhibition, IL-1 beta readout | THP-1 LPS/ATP IL-1B secretion, AlphaLISA, 16 h; hits give low values | activity change, % at 57.5 µM | 360,000 compounds, 4.7% hits | AID 743279; in the data active = activity change below about -50%; inconclusive = mostly about -30% to -49%
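Secreted IL-1B measured by AlphaLISA bead assay after 16 h compound exposure of THP-1 cells; compounds (final up to 57.5 uM) added 1 h before LPS (250 ng/mL) and ATP (1.25 mM) stimulation; lower signal means less secretion.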
Large screens that a line does not name were inactive; ! = not active in a repeat. Only some compounds are listed: those with a hit (about 8.8% of all), similar ones and a draw of the others. Unless noted, calls follow the shape of the dose curve; as a rule, active = well fitted curve in the direction sought with a large enough effect; inconclusive = small, poorly fitted or top-dose-only effect, or another doubt; inactive = no such curve, though single readings can be large; an effect the other way counts as inactive or inconclusive.

CCOC(=O)Nc1ccc2c(c1)N(C(=O)CCN(C)C)c1ccccc1CC2	KB-3-1 tox inconclusive, IL-1B inflam inh -69
Cc1ccc(C)c2[nH]c(=O)c(CN(CC3CCCO3)C(=S)NCc3ccco3)cc12 (configuration not stated)	HT1080 IDH1KD tx inconclusive, IL-1B inflam inh -77
Cc1ccc(S(=O)(=O)N2CCN(CC(=O)N(CC(C)C)c3c(N)n(CC(C)C)c(=O)[nH]c3=O)CC2)c(C)c1	none
CCOc1ccc(NCc2cccn2-c2nnc(N3CCC(C(=O)NCCCN4CCCCC4CC)CC3)s2)cc1 (configuration not stated)	KB-V1 cytotox inconclusive, IL-1B inflam inh -69
CC(=O)Nc1nc2ccccc2n1Cc1ccc(Cl)cc1	KB-V1 cytotox inconclusive, KB-3-1 tox 9.2µM, HT1080 IDH1KD tx 16.4µM, HT1080NT lethal inconclusive
CC(=O)N(CCc1ccccc1)Cc1cc2ccc(C)c(C)c2[nH]c1=O	KB-V1 cytotox inconclusive
CCc1nc2c(OCc3ccc(F)cc3)cccn2c1N(C)C(=O)c1ccc(C)cc1	none
CCC(=O)/C=C1/Sc2ccc(OC)cc2N1CC	none
O=C(NCc1cccnc1)c1nn2cccnc2c1Cl	none
CNC(=O)NC(=O)C(C)OC(=O)c1oc2ccccc2c1CSc1ccc(Cl)cc1 (configuration not stated)	none
Cc1ccc(-c2nc3ccc(C)cn3c2Cc2cccc(Cl)c2)cc1	KB-V1 cytotox inconclusive, HT1080 IDH1KD tx inconclusive, HT1080NT lethal inconclusive
CCN(C(C)=O)c1cnc(C=NNC(N)=S)c2ccccc12	KB-V1 cytotox 15µM, HT1080 IDH1KD tx inconclusive
Cc1cc(C)c2nc(NCCCNC(=S)NCCCN(C)C)c(C#N)cc2c1	KB-3-1 tox inconclusive, HT1080 IDH1KD tx inconclusive, HT1080NT lethal inconclusive
CCn1c2ccc(F)cc2c2nnc(SCCN3CCCCC3)nc21	IL-1B inflam inh inconclusive
CC(=O)N1CCC(C(=O)NCCOc2ccc(C)cc2)CC1	KB-V1 cytotox inconclusive
COc1cc(-c2nnc(SCC(=O)c3cc(C)n(CC4CCCO4)c3C)o2)cc(OC)c1OC (configuration not stated)	KB-V1 cytotox 18µM
Nc1ccc2cc3[nH]c4cc(N)ccc4c3nc2c1	KB-3-1 tox inconclusive, HT1080 IDH1KD tx inconclusive, HT1080NT lethal inconclusive, IL-1B inflam inh -109
O=C(Nc1ccc(Cl)cn1)c1cccc(S(=O)(=O)N2CCCC2)c1	KB-V1 cytotox 16.4µM
COC(=O)c1ccc(S(=O)(=O)c2ccc(Cl)cc2)c(N)c1	none
O=C(N1CCN(c2ccccc2F)CC1)C12CC3CC(CC(C3)C1)C2	KB-V1 cytotox 18µM
Cc1cc(C(=O)CSc2nn3c(=O)c(C(C)(C)C)nnc3s2)c(C)n1C	none
Cc1ccc(N/C(N)=N/c2nc(C)cc(C)n2)cc1	KB-V1 cytotox inconclusive
CC(C)CC(COCc1ccc(Cl)cc1)N1CCN(C(=O)c2cccc(C(F)(F)F)c2)CCC1=O (configuration not stated)	none
C/C=C(/C(=C/C)c1ccc(O)cc1)c1ccc(O)cc1	KB-V1 cytotox inconclusive
COC(=O)[C@@]12C[C@@H](CC(=O)NCCC(C)C)C(=O)N(Cc3cccc4ccccc34)C1=CCC(C)(C)C2	KB-V1 cytotox 21µM, KB-3-1 tox 21µM, HT1080 IDH1KD tx inconclusive, HT1080NT lethal inconclusive
COc1ccc(OCc2nnc(SC(C)C(=O)Nc3ccc(N4CCOCC4)cc3)n2C)cc1 (configuration not stated)	none
COc1cc(OC)c(OC)cc1/C=C1\CCC/C(=C\c2cc(OC)c(OC)cc2OC)C1=O	KB-V1 cytotox inconclusive, KB-3-1 tox inconclusive, HT1080 IDH1KD tx inconclusive, HT1080NT lethal inconclusive, IL-1B inflam inh -56.3
O=C(Nc1ccncc1)Nc1cc(Cl)ccc1Cl	IL-1B inflam inh -54
CN(c1ccc(F)cc1)S(=O)(=O)N1CCCC(C(=O)NCCc2ccccc2)C1 (configuration not stated)	none (no result: HT1080 IDH1KD tx, HT1080NT lethal, IL-1B inflam inh)
CCN1CCN(Cc2ccc(NC(=O)c3cc(NC(=O)c4cc(C)on4)cc(OC)c3)cc2C(F)(F)F)CC1	KB-V1 cytotox inconclusive, KB-3-1 tox inconclusive, HT1080 IDH1KD tx inconclusive, HT1080NT lethal inconclusive, IL-1B inflam inh -83!
O=C(N/N=C/c1cccs1)c1cccnc1	none
C[C@H](CO)N1C[C@H](C)[C@@H](CN(C)S(=O)(=O)c2ccc(F)cc2)Oc2c(NC(=O)Nc3ccc(C(F)(F)F)cc3)cccc2C1=O	KB-3-1 tox inconclusive, IL-1B inflam inh -50.7
CCc1cc(-c2nnn(CCC3COCCO3)c2CC)ccc1-c1cn(Cc2ccccc2)nn1 (configuration not stated)	KB-V1 cytotox 1.8µM, KB-3-1 tox inconclusive
CC1=CC(=C2C(=O)c3ccccc3C2=O)C=C(C)N1Cc1ccco1	IL-1B inflam inh -62
COCCCNC(=O)c1ccc2c(c1)N=C(C)c1c(C)ccc(C)c1S2	KB-V1 cytotox 0.052µM, KB-3-1 tox 0.016µM (no result: HT1080 IDH1KD tx, HT1080NT lethal, IL-1B inflam inh)
O=C(NCc1cccs1)C1Cc2c(-c3ccccc3Oc3ccccc3)ccnc2O1 (configuration not stated)	HT1080 IDH1KD tx inconclusive
CCCCN1C(=O)C2Cc3c([nH]c4ccccc34)CN2C1=S (configuration not stated)	KB-V1 cytotox inconclusive, IL-1B inflam inh -88.4
CC1CC(C)CN(C(=O)C(C)N2CCN(S(=O)(=O)c3ccc(Br)s3)CC2)C1 (configuration not stated)	IL-1B inflam inh -59
COCCn1c(C)cc(C(=O)COC(=O)c2ccc(Cl)c(S(N)(=O)=O)c2)c1C	KB-V1 cytotox 23.1µM
COc1ccc2cc3cc(C(=O)NCCN4CCc5ccccc5C4)oc3nc2c1	KB-V1 cytotox inconclusive, KB-3-1 tox inconclusive, HT1080 IDH1KD tx inconclusive
OC(c1cc(C(F)(F)F)nc2c(Cl)cc(Cl)cc12)C1CCCCN1 (configuration not stated)	KB-V1 cytotox inconclusive, KB-3-1 tox inconclusive, HT1080 IDH1KD tx inconclusive, HT1080NT lethal inconclusive, IL-1B inflam inh -89
COc1ccc(C(=O)Nc2sc(C(=O)N(C)C)c(C)c2C#N)cc1[N+](=O)[O-]	KB-V1 cytotox 18µM, KB-3-1 tox inconclusive
O=C(CSc1nc2c(c(=O)[nH]1)CCC2)Nc1cccc(O)c1	none (no result: HT1080 IDH1KD tx, HT1080NT lethal, IL-1B inflam inh)
Cc1ccc(-c2nnc(Nc3ccccc3O)c3ccccc23)cc1	none (no result: HT1080 IDH1KD tx, HT1080NT lethal, IL-1B inflam inh)
O=C(NC1CCCC1)C(c1ccc(F)cc1)N(Cc1ccc(F)cc1)C(=O)CCl (configuration not stated)	KB-V1 cytotox 18µM, KB-3-1 tox inconclusive, IL-1B inflam inh -104
CCN(CC)CCn1c(NC(=O)c2ccc(C)cc2)nc2ccccc21	KB-V1 cytotox inconclusive, KB-3-1 tox inconclusive, HT1080NT lethal inconclusive
CC(C)CNC(=O)CC(c1ccccc1)c1ccccc1	none
